LDHA block = qHTS assay for inhibitors of human lactate dehydrogenase. L-lactate dehydrogenase A chain (Homo sapiens), P00338. purified LDHA, NADH/diaphorase-resazurin fluorescence; stronger effect = lower value. activity change, % (values are at about 110 or 230 µM). actives 0.15% (n = 480,000); in the data active = activity change below about -30%; inconclusive = mostly about -25% to -30%;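 also: plate controls were DMSO wells for no effect and wells without enzyme for full effect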
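LDH5 2 nM; NADH 0.06 mM, pyruvate 0.2 mM; 200 mM Tris pH 7.4, EDTA, Tween-20; 5 min RT. Detection: diaphorase 0.133 mg/mL + resazurin 37 µM, fluorescence ex540/em590 at 0 and 20 min; normalized to enzyme-free and DMSO wells.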
Gal4-VP16 FLuc = VP16 counterscreen qHTS for inhibitors of ROR gamma transcriptional activity; Drosophila S2 Gal4-VP16 UAS-luciferase, luminescence, 20 h; Potency, µM (highest dose often 53.6 µM), without a hit: at the highest dose activity, negative = inhibition, usual class: inhibitors; actives 3.5% (n = 310,000); AID 2546, 2010;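 also: Gal4-VP16 expression switched on by copper sulfate through the metallothionein promoter; potency is read from the fitted curve at half-maximal effect; nearly all actives have a fitted effect of over 50% in size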
IL-1B inflam inh = qHTS for Inhibitors of Inflammasome Signaling: IL-1-beta AlphaLISA Primary Screen; THP-1 LPS/ATP IL-1B secretion, AlphaLISA, 16 h; stronger effect = lower value; activity change, % at 57.5 µM; actives 4.7% (n = 360,000); in the data active = activity change below about -50%; inconclusive = mostly about -30% to -49%
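THP-1 cells pretreated 1 hr with compounds (up to 57.5 uM final), then stimulated with LPS (250 ng/mL final) plus ATP (1.25 mM final); secreted IL-1B measured by AlphaLISA after 16 hr, decreased signal indicating inhibition.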
DT40 TDP1 no CPT = qHTS for Inhibitors of human tyrosyl-DNA phosphodiesterase 1 (TDP1): qHTS in cells in absence of CPT. DT40 Tdp1-/- hTDP1 cells, no CPT, ATP luminescence, 48 h. Potency, µM (doses to about 46.2 µM), inactives show at the top dose activity change, negative = growth inhibition, actives largely listed as inhibitors. actives 15% (n = 420,000). AID 686978, 2013; also: potency is read from the fitted curve at half-maximal effect; nearly all actives have a fitted effect of over 55% in size
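No-CPT arm: Tdp1-/-;hTDP1 DT40 cells (400/well) plus compounds, incubated ≥48 hr at 37 °C. Readout CellTiter-Glo luminescence.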
TDP1 cell CPT = qHTS for Inhibitors of human tyrosyl-DNA phosphodiesterase 1 (TDP1): qHTS in cells in presence of CPT. Potency, µM (series often up to 46.2 µM), without a hit: top-dose activity change, negative = growth inhibition, actives largely listed as inhibitors. chicken DT40 Tdp1-/-;hTDP1 cells + 20 nM CPT, ATP luminescence, 48 h. actives 12% (n = 420,000); also: potency is read from the fitted curve at half-maximal effect; nearly all actives have a fitted effect of over 55% in size
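Chicken DT40 Tdp1-/- cells stably complemented with human TDP1 were seeded at 400 cells/well in medium containing 20 nM camptothecin, exposed to pin-transferred compounds, and grown at 37 °C for at least 48 hr. Viability was read as ATP luminescence.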
RORgamma inh = qHTS for inhibitors of ROR gamma transcriptional activity; Drosophila S2 Gal4-RORgamma UAS-luciferase reporter, 20 h; Potency, µM (doses to about 53.6 µM), inactives show at the highest dose activity change, negative = inhibition, usual class: inhibitors; actives 5.4% (n = 310,000); AID 2551, 2010; also: potency is read from the fitted curve at half-maximal effect; nearly all actives have a fitted effect of over 60% in size
Target sequence (P51450 whole entry, looked up, the tested form may be a part): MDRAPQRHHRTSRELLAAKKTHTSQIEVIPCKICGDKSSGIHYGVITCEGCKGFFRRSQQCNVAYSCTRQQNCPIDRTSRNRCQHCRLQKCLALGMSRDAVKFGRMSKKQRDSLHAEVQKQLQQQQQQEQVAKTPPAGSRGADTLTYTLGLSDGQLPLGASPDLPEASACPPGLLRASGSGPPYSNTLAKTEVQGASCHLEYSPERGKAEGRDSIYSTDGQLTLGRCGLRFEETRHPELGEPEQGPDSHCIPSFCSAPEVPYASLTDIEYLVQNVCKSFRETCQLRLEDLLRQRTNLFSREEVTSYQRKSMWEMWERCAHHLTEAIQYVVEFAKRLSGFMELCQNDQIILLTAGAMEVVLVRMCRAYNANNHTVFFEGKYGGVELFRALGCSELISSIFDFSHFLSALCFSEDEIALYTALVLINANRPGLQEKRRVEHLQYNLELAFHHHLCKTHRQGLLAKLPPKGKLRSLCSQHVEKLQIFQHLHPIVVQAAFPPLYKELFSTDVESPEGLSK
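Using a luciferase readout, inhibitors were identified by reduced reporter activity in Drosophila cells coexpressing a copper-inducible Gal4–ROR gamma fusion and UAS-driven Photinus luciferase, incubated 20 hr after 700 uM copper sulfate.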
* = called active by the depositor; u = inconclusive; x = not tested or not shown; [ ] = another dose, or the depositor's remark. Hits are enriched below; roughly 18% of the tested compounds scored in any of these assays. Unless noted, calls follow the shape of the dose curve; as a rule, active = well fitted curve in the direction sought with a large enough effect; inconclusive = small, poorly fitted or top-dose-only effect, or another doubt; inactive = no such curve, though single readings can be large; an effect the other way counts as inactive or inconclusive. Unless noted, % is scaled to controls: 0 for no effect and ±100 for the full control effect.

SMILES | LDHA block | Gal4-VP16 FLuc | IL-1B inflam inh | DT40 TDP1 no CPT | TDP1 cell CPT | RORgamma inh
Cc1ccc(C)c(OCC(O)CN2CCC(CN3C(=O)c4cccc5cccc(c45)C3=O)CC2)c1 (stereo unspecified) | -6 | -14% | -97* | 5.8µM* | 5.2µM* | -6%
COc1c(C)cccc1C(=O)Nc1ccc(N2CCOCC2)c(Cl)c1 | -5 | -15% | -69* | u | u | 17%
COc1cccc(OCC(O)CN2CCN(CCN3C(=O)c4cccc5cccc(c45)C3=O)CC2)c1 (stereo unspecified) | 2 | -19% | -81* | 18µM* | u | -25%
COc1ccc(CNCc2cccs2)c(OC)c1 | 1 | x | x | x | x | x
Cn1c(=O)c2c(ncn2CCC(=O)Nc2cccc(C(N)=O)c2)n(C)c1=O | -8 | x | x | x | x | x
CCc1ccc(-c2cc(C(F)(F)F)on2)cc1S(=O)(=O)Nc1cc(OC)ccc1OC | 14 | x | x | x | x | x
COC(=O)C1(NC(=O)c2cc(F)cc(F)c2)CCCCC1 | 7 | x | x | x | x | x
CCC(CC)C(=O)Nc1ccc2nc(SCC(=O)N3c4ccccc4CC3C)sc2c1 (stereo unspecified) | 0 | x | x | 16µM* | 12µM* | x
COc1ccc(NC(=O)Nc2nc(C(N)CC(C)C)cs2)cc1 (stereo unspecified) | -4 | x | u | 16µM* | u | x
COc1ccc(NC(=O)CNC(=O)c2nn(-c3ccc(OC)c(Cl)c3)c(=O)c3ccccc23)c(OC)c1 | -6 | 3% | -4 | 16µM* | u | 1%
Cc1ccc(-c2ccc(/C=N/NC(=O)c3ccccc3O)o2)cc1 | x | 0.16µM* | x | x | x | 0.71µM*
Cc1cc(Br)ccc1NC(=S)Nc1cccc([N+](=O)[O-])c1 | -2 | u | -8 | u | u | 11µM*
c1ccc(Cn2nc(-c3ccccc3)nc2-c2ccccc2)cc1 | 1 | -5% | -9 | u | -18% | 20%[10 µM]
Cc1ccc(NC(=O)c2ccc(S(=O)(=O)NCC(C)O)cc2)cc1Cl (stereo unspecified) | 10 | x | x | x | x | x
CCOC(=O)C1(N(CC)CC)Sc2cc(C)ccc2NC1=O (stereo unspecified) | 1 | u | 35 | 18µM* | 16µM* | 8%
Cc1ccc(S(=O)(=O)NCc2ccccc2)cc1C(=O)N1CCN(S(=O)(=O)c2ccccc2F)CC1 | -4 | x | 4 | u | 12µM* | x
Cc1ccc(NC(=O)Cc2nc(-c3c(N)n(CC(C)C)c(=O)n(C)c3=O)cs2)cc1 | -6 | x | x | x | x | x
CC(C(=O)NCc1cccs1)N(C)Cc1ccc(C(C)(C)C)cc1 (stereo unspecified) | -2 | x | x | x | x | x
Cc1ccc(-n2nnnc2SCC(=O)N(C)c2ccccc2C(=O)NCc2ccco2)c(C)c1 | -4 | x | x | x | x | x
COc1ccc(Cl)cc1NC(=O)CN(c1ccccc1)S(=O)(=O)N(C)C | -5 | -4% | -10 | 18µM* | 29µM* | 3%
Cc1oc(-c2nc(C#N)c(N(C)C)o2)cc1S(=O)(=O)N(Cc1ccccc1)C(C)C | 3 | x | x | x | x | x
Cc1cccc(Cn2c(N3CCN(c4ccccn4)CC3)nc3c2c(=O)n(C)c(=O)n3C)c1 | 5 | x | x | x | x | x
Cc1nc(C2COc3ccccc3O2)sc1C(=O)O (stereo unspecified) | 2 | 3% | 11 | -11% | -7% | -3%
CC[n+]1c(C)ccc2cc(C)ccc21 | 0 | x | x | x | x | x
O=C(N/N=C/c1ccncc1)c1cc(C2CC2)nc2ccccc12 | -1 | -9% | 67 | u | -3% | 3%
SMILES | LDHA block | Gal4-VP16 FLuc | IL-1B inflam inh | DT40 TDP1 no CPT | TDP1 cell CPT | RORgamma inh
CCn1c(CN(Cc2ccccc2)Cc2ccccc2)nc2c1c(=O)[nH]c(=O)n2C | -1 | x | x | x | x | x
Cc1ccc(CNC(=O)c2cc3c(=O)n4ccccc4nc3n(Cc3ccco3)c2=N)cc1 | -2 | 2.8µM* | -94* | 15µM* | 13µM* | 3.2µM*
COc1cc(OC)cc(C(=O)NCC(=O)O)c1 | 1 | x | x | x | x | x
O=C(N/N=C/c1ccccn1)c1ccc(Br)o1 | 1 | u | 5 | u | u | 13µM*
CN(Cc1cnn(C)c1)C(=O)c1cc(COc2c(F)cccc2F)on1 | -1 | 1% | 0 | 8% | 25% | -5%
CCN(C(=O)C1CCC1)C1CC1 | 2 | x | x | x | x | x
O=C(CCCn1c(=O)c2cccn2c2ccccc21)NCCc1ccc(Cl)cc1 | -4 | x | x | u | u | x
Cc1ccc(NC(=O)CSc2nc(-c3ccco3)cc(C(F)(F)F)n2)cc1C | -4 | -9% | 24 | 3.7µM* | 2.3µM* | u
O=C(O)c1cccc(NC(=S)N/N=C/c2cccnc2)c1 | -1 | -4% | 29 | 3% | 5% | u
Nc1nc(Cl)nc(Nc2cccc(Cl)c2)c1[N+](=O)[O-] | 31 | x | x | x | x | x
COc1cc2oc(=O)cc(C)c2cc1CCC(=O)O | 4 | x | x | x | x | x
O=C(Nc1ccc(-c2cscn2)cc1)C1CCCN(Cc2ccccc2)C1 (stereo unspecified) | -4 | -21% | 15 | u | u | 1.8µM*
CCOc1ccccc1N1C(=O)CC(Sc2n[nH]c(-c3ccccc3)n2)C1=O (stereo unspecified) | -10 | -71% | 0 | 0.65µM* | 0.65µM* | 3.5µM*
CC1(C)C2CC=C(/C=N/NC(=O)c3ccc(O)cc3)C1C2 (stereo unspecified) | -3 | -15% | -54* | -19% | 5% | -16%
CCc1ccc(Nc2n[n+](C)c(-c3ccncc3)s2)cc1 | -3 | 8% | 37 | 26µM* | 16µM* | -30%
Cc1c(-c2cccc(Cl)c2)nc2ccccc2c1C(=O)OC/C(O)=C(\C#N)c1nc2ccccc2[nH]1 | -6 | 3% | 7 | 21µM* | 15µM* | -29%
CC(C)(C)Cc1c(-c2ccc(F)cc2)nc2ccc(Cl)cn12 | 2 | x | 43 | 21µM* | u | x
CCc1ccc(NCCC(=O)c2ccc(Cl)cc2)cc1 | -14 | 1% | -22 | 16µM* | 21µM* | 7%
